Assay outcomes deposited in PubChem BioAssay by National Center for Advancing Translational Sciences (NCATS).
Rows were chosen to be rich in hits. Some 10% of all compounds tested hit in one or more screens of this group.
GPT2 inh: GPT2 alanine aminotransferase inhibition; Q8TD30; Recombinant GPT2, coupled pyruvate oxidase/HRP Amplex Red fluorescence; Potency, µM (series often up to 57.7 µM), for inactives: at the top dose activity change, negative = inhibition, hits mostly inhibitors; 100,000 compounds, 0.25% hits; AID 1671188; further: nearly all actives have a fitted effect of over 60% in size
Target sequence (Q8TD30 whole entry, looked up): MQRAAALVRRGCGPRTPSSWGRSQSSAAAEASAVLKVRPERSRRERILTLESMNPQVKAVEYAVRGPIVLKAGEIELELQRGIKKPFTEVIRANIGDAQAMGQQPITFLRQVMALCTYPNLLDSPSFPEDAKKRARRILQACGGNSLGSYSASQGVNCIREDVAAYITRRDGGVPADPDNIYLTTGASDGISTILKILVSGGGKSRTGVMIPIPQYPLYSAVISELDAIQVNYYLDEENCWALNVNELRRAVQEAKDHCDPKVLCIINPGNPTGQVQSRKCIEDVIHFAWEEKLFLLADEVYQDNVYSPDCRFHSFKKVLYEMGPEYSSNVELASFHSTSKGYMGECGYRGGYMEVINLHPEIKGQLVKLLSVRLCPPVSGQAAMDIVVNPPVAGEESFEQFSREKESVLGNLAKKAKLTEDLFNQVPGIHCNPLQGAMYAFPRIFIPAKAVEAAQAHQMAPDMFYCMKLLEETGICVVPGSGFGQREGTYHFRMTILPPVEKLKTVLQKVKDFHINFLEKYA
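Inhibition is scored from Amplex Red fluorescence generated when pyruvate oxidase and HRP act on pyruvate released by GPT2. Reactions contain 10ng/uL enzyme, 250uM a-KG and 2mM L-alanine and run 30 min at room temperature.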
NPR1 antag: human Npr1 receptor antagonism | P16066 | HEK293 hNpr1 GloSensor cGMP, ANP-stimulated luminescence | Potency, µM (highest dose often 46.3 µM), inactives show at the highest dose activity change, negative = inhibition, actives largely listed as inhibitors | 76,000 compounds, 1.6% hits | AID 1347048; calls by dose curve; further: nearly all actives have a fitted effect of over 60% in size
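HEK293 cells stably expressing human Npr1 and cGMP GloSensor pGS-40F, loaded 2 h with 2% GloSensor reagent, given compound 30 min at room temperature. Luminescence read before and 20 min after 0.1 nM hNppA.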
NIH3T3 tox: cytotoxic compounds in NIH 3T3 cells; 94,000 compounds, 4.3% hits; AID 1345082; NIH 3T3 viability, CellTiter-Glo ATP luminescence, 48-72 h; Potency, µM (highest dose often 96.7 µM), without a hit: at the top dose activity change, negative = cytotoxicity, usual class: inhibitors; further: nearly all actives have a fitted effect of over 55% in size
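NIH 3T3 cells at 400 cells/well received 23 nL of compound by pintool and were incubated 48 or 72 h at 37 °C. Viability was read as ATP-coupled CellTiter-Glo luminescence.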
FLuc inh: inhibitors of firefly (Photinus pyralis) luciferase | P08659 | purified P. pyralis luciferase, luminescence, biochemical | Potency, µM (top dose mostly 115 µM), usual class: inhibitors | 76,000 compounds, 2.5% hits | AID 1347043; further: nearly all actives have a fitted effect of over 65% in size
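Purified P. pyralis luciferase (10nM final) in 50mM Tris acetate pH 7.5, 10mM Mg acetate, 0.01% Tween-20, 0.05% BSA with 10uM D-luciferin and 10uM ATP. Compounds titrated qHTS. Luminescence imaged on CCD.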
HEK293 tox: HEK 293 cell cytotoxicity | HEK 293 viability, ATP luminescence (CellTiter-Glo), 48-72 h | Potency, µM (series often up to 115 µM), for inactives: at the top dose activity change, negative = cytotoxicity, usual class: inhibitors | 94,000 compounds, 6.6% hits | AID 1345083; further: nearly all actives have a fitted effect of over 60% in size
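CellTiter-Glo luminescence (cellular ATP) was read after 48 or 72 hr of compound exposure at 37 degree Celsius. Cells were HEK 293 plated at 250 cells/well.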
The depositor's hits bear a star; i = inactive; u = inconclusive; x = no result given; [ ] = remark or other dose. Unless noted, the call rests on the fitted dose curve; in most records, active means well fitted curve in the direction sought with a large enough effect; inconclusive means small, poorly fitted or top-dose-only effect, or another doubt; inactive means no such curve, though single readings can be large; an effect the other way counts as inactive or inconclusive. On the % scale 0 is the no-effect control and ±100 the full control effect; potency means the concentration at half of the fitted maximal effect.

SMILES | GPT2 inh | NPR1 antag | NIH3T3 tox | FLuc inh | HEK293 tox
Cc1cccc(-n2nc(C)c(CCC(=O)N3CCOCC3)c2Oc2ccc(F)cc2F)c1 | -27% | -18% | u | i | u
CCN(Cc1ccncc1)C1CN(C(=O)c2nccc3ccccc23)C1 | 1% | x | -29% | x | u
O=C(c1ccccc1)N1CCN(C(=O)c2nnn3c2COC(c2ccccc2)C3)CC1 (stereo not given) | i | -3% | -24% | i | -30%
CN1C[C@@H](NC(=O)Nc2ccccc2)C[C@H]1c1nc(-c2ccc(F)cc2)no1 | -3%[88.5 µM] | u | u | i | 56µM*
CC1CCCN1c1ncnc2c1CN(c1ccc(Cl)cc1)C(=O)CN2C (stereo not given) | i | -17% | -17% | i | -12%
C=CCN1C[C@H]2COc3ccc(C)cc3[C@H]2N(C(=O)c2cccc(OC)c2)CCC1=O | x | x | -4% | x | u
COCC(=O)N[C@@H]1CN(C2CCCCCC2)CC[C@@H]1CO | 2% | x | -15% | x | -4%
O=C(Nc1ccccc1)N1CCOC(CN(C(=O)c2ccco2)C2CCCC2)C1 (stereo not given) | -4% | -15% | -17% | i | -24%
O=C(c1cnc2n[nH]c(-c3ccccc3)c2n1)N1CCN(c2ccccn2)CC1 | -12%[88.5 µM] | -13%[70.6 µM] | u | i | 71µM*
CC(C)C[C@@H]1N[C@H](C(=O)NC2CCCC2)Cc2c[nH]c3cccc1c23 | -11%[88.5 µM] | -4%[70.6 µM] | 50µM* | i | 32µM*
COc1ccccc1CC(=O)N1CCCN(CCc2ccccc2)c2ccccc21 | 3% | -11% | u | i | 40µM*
CC1CCC(NC(=O)c2cc(-c3ccc[nH]3)n[nH]2)CC1 (stereo not given) | -28% | 5% | 0% | u | 5%
COc1ccc(Cl)cc1-c1ccc2c(c1)C(=O)N1CCN(C(=O)C3CCCC3)C[C@H]1C(=O)N2 | 1% | -7% | u | i | u
Cc1cc(C)cc(-c2ccc(CN3CCCC3C(=O)Nc3ccc(F)cc3)cc2)c1 (stereo not given) | -3% | x | u | x | u
Cc1cccc(-c2nc3ccc(C(=O)NC4CCCCCC4)cc3o2)n1 | -14%[88.5 µM] | x | u | x | 79µM*
Cc1ccc(NC(=O)N2CCC(c3cc(-c4cccc(C)c4)n[nH]3)CC2)cc1 | i | -19% | u | i | u
Cc1ccc(-c2nccn3cc(C(=O)O)nc23)cc1 | -12% | 0% | u | i | 3%
COc1ccc(-c2cc(C(=O)NCCc3cnc[nH]3)c3c(c2)N(C)CCO3)cc1OC | 4%[88.5 µM] | 5%[70.6 µM] | u | i | -29%[172 µM]
Clc1cc(NCC2CCCCCC2)n2nccc2n1 | i | -28%[70.6 µM] | 32µM* | i | u
Cc1cnc(C2CC2)n1C1CCCN(C(=O)c2nn(C)c3ccccc23)C1 (stereo not given) | u | 1% | u | i | u
COc1ccc(CCNC(=O)CC(c2ccccc2OC)c2c[nH]c3ccccc23)cc1OC (stereo not given) | i | -27% | u | i | u
COc1ccc(-n2c(=O)c(C(=O)NCC(F)F)nc3cccnc32)cc1 | i | x | -14% | x | 4%
CCOC(=O)N1CCC(Nc2ccc(Cl)cc2N)CC1 | 8.9µM* | x | x | x | x
Cc1cccc(CN2CCc3c(n(Cc4cccnc4)n(-c4ccccc4)c3=O)C2)n1 | -1%[88.5 µM] | -5%[70.6 µM] | 100µM* | i | -2%[172 µM]
O=C(Nc1cccc(C(F)(F)F)c1)c1nnn2c1CN(Cc1ccccc1F)C(=O)CC2 | i | -8% | u | i | u
SMILES | GPT2 inh | NPR1 antag | NIH3T3 tox | FLuc inh | HEK293 tox
CSc1cccc(NC(=O)C2CCN(C(=O)c3ncn4c3COC(c3ccc(F)cc3)C4)CC2)c1 (stereo not given) | i | u | -9% | u | -29%
Cc1cn2nc(C(=O)NCCCc3ccccc3)cc2c(=O)[nH]1 | i | 15% | -25% | 14µM* | -24%
Cn1nc(C2CCN(C(=O)c3ccc4ccccc4n3)CC2)n(-c2ccccc2)c1=O | 4% | x | u | x | -8%
Oc1ccccc1CN1CCOC[C@H]1c1ncc(-c2ccc(F)cc2F)[nH]1 | -12%[88.5 µM] | -25%[70.6 µM] | u | i | 79µM*
CN1C[C@@H](NC(=O)Nc2ccc(F)cc2F)C[C@H]1c1nc(-c2ccc(Cl)cc2)no1 | 2%[88.5 µM] | u | -18%[174 µM] | 71µM* | u
CCC(=O)N1CCCN(Cc2ccc3c(c2)OCO3)c2ccccc21 | i | -2% | u | i | 45µM*
CCN1CCN(Cc2ccc(Nc3ncc(F)c(-c4cc(F)c5nc(C)n(C(C)C)c5c4)n3)nc2)CC1 | 3% | x | x | x | x
Cc1ccc(C(=O)NC2CCN(c3nccc(Nc4ccccc4F)n3)CC2)cc1 | 1% | x | u | x | 22µM*
Cc1nn2c(c1-c1ccccc1N1CCCC1)N(C(=O)COc1ccccc1)CCC2 | 1%[88.5 µM] | -14%[70.6 µM] | u | i | 71µM*
NCc1ccc(-c2cccc(Cl)c2)cc1 | -5%[88.5 µM] | x | 32µM* | x | 45µM*
COC(=O)[C@@H]1Cc2c([nH]c3ccccc23)[C@H]2C[C@H](NCCO)C[C@@H](c3ccccc3)N21 | i | -11%[70.6 µM] | 45µM* | u | u
COc1ccccc1-c1cccc(C(=O)N2CCC[C@H]2C(=O)NCc2ccc(C(F)(F)F)cc2)c1 | -8% | x | u | x | 79µM*
COc1cccc(-c2cc3c(=O)n(CCNC(=O)Cc4ccccc4C)ccn3n2)c1 | -16% | -26% | -17% | u | 4%
COC(=O)[C@@H]1Cc2c([nH]c3ccccc23)[C@H]2C[C@@H](NCCO)C[C@@H](c3ccc(F)cc3)N21 | -4% | 2% | 28µM* | i | 28µM*
Clc1cnccc1CN1CCNc2cc(-c3ccccc3)ncc2C1 | 0%[88.5 µM] | -16%[70.6 µM] | u | 28µM* | u
O=C(c1nnc(COc2cccc(N3CCOCC3)c2)n1Cc1ccccc1)N1CCC[C@@H]1c1ccc(Br)cc1 | u | u | u | i | u
O=C(NCc1cccs1)C1CCCCN1Cc1ccc(-c2cccs2)cc1 (stereo not given) | -3% | x | 28µM* | x | 32µM*
O=C(Cc1ccc(F)cc1)N1CCN(C(=O)c2nc3cccnc3n(C3CCCC3)c2=O)CC1 | -29% | x | u | x | -22%
COCc1ccc2c(c1)c(OC(C)(C)C(=O)NC1CC1)nn2CCC(C)C | i | u | u | i | u
